Measurements reported in PubChem BioAssay AID449762 (Southern Research Specialized Biocontainment Screening …, 2010).
Several values for one entry are separate records, joined by “and”; a condition that tells them apart may be missing. Equal entries are not always repeated. Screen size: about 330,000 compounds; about 1,900 (0.58%) were called active. About 4% were inconclusive and are not listed. Rule as the data show it: inconclusive = inhibition above about 70% without an active follow-up result; inactive = below that. The list is a sample of the results. Results with a measured potency or affinity are listed apart.

Test: M. tuberculosis growth inhibition, HTS (AID 449762);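 also: bacterial growth assessed after seven days of incubation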
Settings: M. tuberculosis H37Rv growth inhibition, 7H9 media; at 25 µM; stronger effect = higher value

| Compound | inhibition |
| --- | --- |
| N/C(=N\OC(=O)c1ccc([N+](=O)[O-])cc1)c1cccnc1 | 8.92% (inactive) |
| CC(C)(C)C1=C(C#N)C(c2cc3c(cc2Br)OCO3)C(C#N)=C(N)O1 (centres undefined) | -2.53% (inactive) |
| O=C(Nc1ccc(N2CCN(C(=O)c3cccs3)CC2)cc1)c1ccccc1Cl | 1.86% (inactive) |
| Cc1cccc(NC(=O)c2ccc(C3SCC(=O)N3CCc3ccccc3)cc2)c1 (centres undefined) | 0.15% (inactive) |
| CC(=O)Nc1ccc(NC(=O)c2ccc(C3SCC(=O)N3CCc3ccccc3)cc2)cc1 (centres undefined) | 15.4% (inactive) |
| Oc1cc(NCc2ccc(F)cc2)cc2cccnc12 | 8.32% (inactive) |
| Oc1cc(Nc2ccncc2)cc2cccnc12 | 13.8% (inactive) |
| CC(C)n1nnc(-c2ccc(OCc3ccccc3F)cc2)n1 | 8.81% (inactive) |
| COc1ccc(NC(=O)CNC(=O)Cn2cnc3sc4c(c3c2=O)CCCC4)cc1OC | 9.66% (inactive) |
| COc1cccc(NC(=O)CNC(=O)Cn2cnc3sc(C)c(C)c3c2=O)c1 | -5.96% (inactive) |
| O=C(O)CCc1ccc(-c2ccccc2)o1 | -1.56% (inactive) |
| COc1ccccc1-c1ccc(SCC(=O)NC2CCCC2)nn1 | -0.31% (inactive) |
| O=C(C#Cc1cccc([N+](=O)[O-])c1)c1ccccc1 | 6.12% (inactive) |
| Nc1ccccc1C#Cc1ccccc1 | -9.91% (inactive) |
| CC1CCCC(NC(=O)CN(C)CC(=O)Nc2ccc(F)cc2)C1C (centres undefined) | -12.8% (inactive) |
| Nc1nnc(SCC(=O)OCC(=O)Nc2ccccc2)s1 | -4.86% (inactive) |
| O=C(CNS(=O)(=O)c1ccccc1)N1CCN(Cc2ccccc2)CC1 | -2.28% (inactive) |
| CCCCS(=O)(=O)/C=C\C1C2C=CC(C2)C1S(=O)(=O)CCCC (centres undefined) | 0.63% (inactive) |
| CCCCS(=O)(=O)/C=C/[C@H]1[C@H](S(=O)(=O)CCCC)[C@H]2C=C[C@@H]1C2 | 1.49% (inactive) |
| Oc1ccc(-c2c(-c3ccsc3)sc3ccccc23)cc1 | 28.2% (inactive) |
| COCc1ccc(-c2c(-c3ccsc3)sc3ccccc23)cc1 | 6.72% (inactive) |
| CCN1CCN(c2ccc(NC(=O)c3cccc(F)c3)cc2Cl)CC1 | 4.34% (inactive) |
| CC(C)(C)C(=O)N1CCN(c2nc3ccc(Cl)cc3s2)CC1 | 13.8% (inactive) |
| Cc1ccc(-n2cc(CN(C)CCc3cn[nH]c3)c(-c3cccc(C)c3)n2)cc1 | 19.1% (inactive) |

| Compound | inhibition |
| --- | --- |
| CN(Cc1cn(C)nc1-c1cccc(Cl)c1)Cc1nccn1C | -10.3% (inactive) |
| Cc1ccc(NC2=C/C(=N/S(=O)(=O)c3cccs3)c3ccccc3C2=O)cc1 | 62.9% (inactive) |
| Cc1ccc(NC2=C/C(=N/S(=O)(=O)c3cccs3)c3ccccc3C2=O)cc1C | 5.44% (inactive) |
| COc1ccc(Cl)cc1NC(=O)Nc1ccc(Br)cn1 | 5.18% (inactive) |
| O=C(O)COc1ccc(-c2nccc(-c3ccccn3)n2)cc1 | 0.08% (inactive) |
| CC(Oc1ccc(-c2nccc(-c3ccccn3)n2)cc1)C(=O)NN (centres undefined) | -4.92% (inactive) |
| CC(=O)CSc1nc2ccccc2s1 | -0.04% (inactive) |
| O=C(CSc1nc2ccccc2s1)CSc1nc2ccccc2s1 | 12% (inactive) |
| c1ccc(-c2nc3ccccc3c3nc4ccccc4n23)cc1 | -1.99% (inactive) |
| FC(F)(F)c1nc2ccccc2c2nc3ccccc3n12 | 9.4% (inactive) |
| COC(=O)CCNC(=O)c1ccc2nc(Cc3ccc(OC)c(OC)c3)oc2c1 | -1.6% (inactive) |
| COc1ccc(Cc2nc3ccc(C(=O)NCCSC)cc3o2)cc1 | 2.47% (inactive) |
| C/C(=N\NC(=O)C1CC1c1ccccc1)c1ccc(C)s1 (centres undefined) | -2.49% (inactive) |
| CCOC(=O)Cc1nn(Cc2nc(-c3ccc(C)cc3)cs2)c(=O)c2ccccc12 | -4.15% (inactive) |
| Cn1nc(-c2ccc(OCC(N)=O)cc2)c2ccccc2c1=O | -19.8% (inactive) |
| CNC(=O)COc1ccc(-c2nn(C)c(=O)c3ccccc23)cc1 | -7.66% (inactive) |
| CCOC(=O)N1CCN(S(=O)(=O)c2ccc(C(=O)Nc3nc4c(s3)CC(C)CC4)cc2)CC1 (centres undefined) | 16.7% (inactive) |
| C#CCn1cnc2c(oc3ccccc32)c1=O | 2.24% (inactive) |
| COc1ccc(Br)cc1-c1nc(CCl)cs1 | 60.4% (inactive) |
| N#C/C(=C\c1ccccn1)c1ccccn1 | -3.85% (inactive) |
| Cc1cc(C)n2nc(CC#N)c(C#N)c2n1 | 1.45% (inactive) |
| CCc1ccc(N2C(=O)CN(Cc3cccs3)C2=S)cc1 | 38.7% (inactive) |
| COc1ccccc1Nc1nc(N)nc(CN2CCN(Cc3ccccc3)CC2)n1 | 43.2% (inactive) |
| COc1ccc(OCc2nc(N)nc(Nc3ccccc3OC)n2)cc1 | 2.69% (inactive) |

| Compound | inhibition |
| --- | --- |
| O=C(CNC(=O)c1ccc(Br)o1)NC12CC3CC(CC(C3)C1)C2 | 5.74% (inactive) |
| COc1ccc(CN2C(=NC(=O)COc3ccccc3)SC3CS(=O)(=O)CC32)cc1 (centres undefined) | -7.1% (inactive) |
| Cc1cc(C)n2nc(SCCCC(=O)c3ccc(F)cc3)nc2n1 | -9.89% (inactive) |
| CN(C)N=Nc1ccc2nc[nH]c2c1 | -2.52% (inactive) |
| NC(=O)c1[nH]cnc1N | -17.9% (inactive) and 7.5% (inactive) |
| O=C1CCCCN1CCC(=O)N1CCCC(N2CCN(c3cccc(Cl)c3)CC2)C1 (centres undefined) | -10.9% (inactive) |
| O=C(NNC(=O)C1CC(c2cccs2)=NO1)Nc1ccc(Cl)cc1 (centres undefined) | -0.49% (inactive) |
| Cc1cc(=O)[nH]c(SCC(=O)N(CCC#N)c2ccccc2)c1C#N | -2.5% (inactive) |
| CCCCNC(=S)N1CCn2cccc2C1c1cccnc1 (centres undefined) | -0.76% (inactive) |
| C=C1C(=O)[C@@]23[C@H](O)C[C@@H]4C(C)(C)CC[C@H](O)[C@]4(C)[C@@H]2C[C@H](O)[C@@H]1[C@H]3O | 62.1% (inactive) |
| COc1cc(-c2ccc3c(=O)c4ccccc4sc3c2)cc(OC)c1OC | 8.35% (inactive) |
| CCOC(=O)c1c(C)oc2ccc(NS(=O)(=O)c3ccc4c5c(cccc35)C(=O)N4)cc12 | 62.7% (inactive) |
| Cc1oc2c(cc(NS(=O)(=O)c3ccc4c5c(cccc35)C(=O)N4)c3ccccc32)c1C(=O)OC(C)C | 51% (inactive) |
| Nc1nc(SCc2ccc(Cl)cc2Cl)ns1 | 22.1% (inactive) |
| Nc1nc(SCc2ccccc2)ns1 | 15% (inactive) |
| CC1(C)CC[C@]2(C(=O)O[C@@H]3OC(CO)[C@@H](O)[C@H](O)[C@H]3O)CC[C@]3(C)C(=CCC4[C@@]5(C)CC[C@H](O[C@@H]6OC(C(=O)O)[C@@H](O)[C@H](O)[C@H]6O)C(C)(C)C5CC[C@]43C)[C@@H]2C1 (some centres undefined) | 1.92% (inactive) |
| CN(CC(=O)Nc1cccc(F)c1)C(=O)c1ccc(-c2cccc(C(F)(F)F)c2)o1 | 0.48% (inactive) |
| CCOc1ccccc1N(CC(=O)Nc1cccc2ccccc12)S(C)(=O)=O | -0.92% (inactive) |
| CC1(C)Cc2c(c(N3CCOCC3)nc3sc4c(NCC5CCCO5)nnnc4c23)CS1 (centres undefined) | 11.7% (inactive) |
| CC1(C)Cc2c(c(N3CCOCC3)nc3sc4c(NCCN5CCOCC5)nnnc4c23)CS1 | 36.9% (inactive) |
| O=S(=O)(NC1=NCCC1)c1cccc(NS(=O)(=O)c2ccc(OC(F)(F)F)cc2)c1 | -9.41% (inactive) |
| COc1ccccc1N(CC(=O)NCCc1ccccc1)C(=O)CCC(=O)Nc1ccccn1 | -2.52% (inactive) |
| COc1ccc(NC(=O)N2CCC3(CC2)OCCO3)cc1OC | 1.68% (inactive) |
| COc1ccc(NC(=O)CSc2nnc(-c3ccccn3)n2N)cc1 | 8.63% (inactive) |

| Compound | inhibition |
| --- | --- |
| COc1ccc(NC(=O)CSc2nnc(-c3ccco3)n2N)cc1Cl | 46.6% (inactive) |
| CC(C)(C)c1ccc(C(=O)NCC(=O)NNC(=O)c2ccccc2O)cc1 | 8.86% (inactive) |
| O=C(O)c1ccc(/C=N/NC(=O)c2cc3c(ccc4ccccc43)o2)cc1 | 4.81% (inactive) |
| O=C(N/N=C/c1ccncc1)c1cc2c(ccc3ccccc32)o1 | 1.21% (inactive) |
| CC(C)(C)c1ccc(OCC(=O)Nc2ccc(C(=O)Nc3ccccc3C(=O)O)cc2)cc1 | -6.72% (inactive) |
| O=C1NCC(O)=C1C=NCCO | 4.69% (inactive) |
| Cc1ccc(N=Cc2ccc[nH]2)c(O)c1 | 2.98% (inactive) |
| O=C1NCC(O)=C1C=NCCCO | -4.48% (inactive) |
| Fc1ccc(N=Cc2ccc[nH]2)cc1 | 13.1% (inactive) |
| N#CCCn1cc(C(=O)Nc2cccc(C(=O)O)c2)c(-c2ccc(Cl)cc2)n1 | -2.32% (inactive) |
| Cc1ccccc1COc1ccc(-c2nnn(CC(=O)O)n2)cc1 | 0.49% (inactive) |
| CCOc1ccc(NC(=O)CN(C)C(=O)c2c(-c3ccccc3)noc2C)cc1OCC | -10.4% (inactive) |
| Cc1ccc(NC(=O)CCC(=O)NNC(=O)CCc2ccccc2)c(C)c1 | 8.11% (inactive) |
| CCc1ccccc1NNC(=O)CCc1ccccc1 | 4.45% (inactive) |
| CCOC(=O)CSc1nnc(CSc2nc3sc4c(c3c(=O)[nH]2)CCC4)n1C | -1.21% (inactive) |
| COCCN1C(=O)C(CC(=O)Nc2ccccc2)SC1=Nc1ccc(OC)cc1 (centres undefined) | 6.34% (inactive) |
| Cc1ccc(NC(=O)c2cc(-c3ccccc3)nn2-c2ccccc2)c(Br)c1 | 62.5% (inactive) |
| Cc1ccc(NC(=O)c2cc(-c3ccccc3)nn2-c2ccccc2)cc1 | 0.76% (inactive) |
| Cc1ccnc(NC(=O)COC(=O)C2COc3ccccc3O2)n1 (centres undefined) | -4.37% (inactive) |
| CCOc1ccc(S(=O)(=O)N2CCCCC2)cc1NS(=O)(=O)c1cccs1 | -3.42% (inactive) |
| COc1cc([C@@H]2c3cc4c(cc3[C@H](O)[C@H]3COC(=O)[C@H]23)OCO4)cc(OC)c1OC | -2.97% (inactive) |
| COc1cc([C@@H]2c3cc4c(cc3[C@@H](OC)[C@H]3COC(=O)[C@H]23)OCO4)cc(OC)c1O | -15.3% (inactive) |
